# Source: PubChem BioAssay (NCATS)
# Several values for one entry are separate records, joined by “and”; a condition that tells them apart may be missing. Identical values can stand only once. Results filed as inconclusive are left out. Entries that show only a call come without a potency. Activity calls are given as the source filed them. Unless noted, calls follow the shape of the full dose curve.
# Key:
# [1] = molecular target: Bile acid receptor (Homo sapiens) (UniProt Q96RI1); test: qHTS assay for small molecule agonists of farnesoid X receptor signaling (AID 588527); settings: HEK293T FXR-UAS-bla, beta-lactamase ratio, 16 h; stronger effect = higher value
# Summary of the method: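 Agonist-mode beta-lactamase reporter in GeneBLAzer FXR-UAS-bla HEK293T cells, titration up to 92 uM, 16 h exposure at 37 C, CCF4 fluorescence. Response scaled to DMSO (0%) and 100 uM chenodeoxycholic acid (100%), then Hill-fitted for EC50 and efficacy.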
# [2] = molecular target: Peroxisome proliferator-activated receptor delta (Homo sapiens) (UniProt Q03181); test: qHTS assay for small molecule agonists of peroxisome proliferator-activated receptor delta signaling (AID 588534); settings: HEK293T PPARdelta-UAS-bla, beta-lactamase ratio, 18 h; series mostly up to 76.7 µM
# Summary of the method: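 Reporter cells were plated and held 5 hrs at 37 C before compounds were added. After 18 hrs at 37 C, CCF4 dye was loaded for 2 hrs at RT and fluorescence measured.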
# [3] = molecular target: Glucocorticoid receptor (Homo sapiens) (UniProt P04150); test: qHTS assay for small molecule agonists of glucocorticoid receptor signaling (AID 588532; active = well fitted curve in the direction sought with a large enough effect in the signal ratio, with a control signal flat; the % refers to the signal ratio); settings: HeLa MMTV-bla, beta-lactamase ratio, agonist, 18 h; stronger effect = higher value; percent of dexamethasone control, DMSO zero
# Summary of the method: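 MMTV-bla HeLa, beta-lactamase reporter; medium with 1% charcoal/dextran-stripped FBS; cpds up to 92 uM, 18 h, 37 C; CCF4 readout 460/530 nm; Hill fit → EC50, efficacy vs 0.1 uM dexamethasone = 100%.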
# [4] = qHTS assay for small molecule antagonists of peroxisome proliferator-activated receptor delta signaling (AID 588535; active = well fitted inhibition curve with a large enough effect in the signal ratio, with a control signal flat, not every such curve was filed as active; the % refers to the signal ratio;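 as to max response: cells co-treated with a PPAR-delta agonist as stimulator during compound exposure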); settings: HEK293T PPARd-UAS-bla, beta-lactamase FRET ratio, 18 h; 460 nm channel
# Summary of the method: (§1)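 GeneBLAzer PPAR-delta-UAS-bla HEK293T cells in medium with 2% charcoal/dextran FBS were preincubated 5 hrs at 37 C, then given compounds, incubated 18 hrs at 37 C, and read by CCF4 beta-lactamase fluorescence; IC50 from Hill fits.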
# [5] = molecular target: Peroxisome proliferator-activated receptor delta (Homo sapiens) (UniProt Q03181); test: as above; settings: HEK293T PPARd-UAS-bla, beta-lactamase FRET ratio, 18 h; series mostly up to 76.7 µM
# Summary of the method: as §1
# [6] = molecular target: Peroxisome proliferator-activated receptor gamma (Homo sapiens) (UniProt P37231); test: qHTS assay for small molecule agonists of peroxisome proliferator-activated receptor gamma signaling (AID 588536; active = well fitted curve in the direction sought with a large enough effect in the signal ratio, with a control signal flat, not every such curve was filed as active; the % refers to the signal ratio); settings: HEK293 PPARg-UAS-bla, beta-lactamase ratio, 16 h, percent of rosiglitazone response, DMSO as zero; series mostly up to 76.7 µM
# Summary of the method: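 Ratiometric blue/green fluorescence (405 nm excitation; 460 and 530 nm emission) from CCF4-loaded HEK293 reporter cells serves as signal. Exposure to test compounds lasts 16 h at 37 C in medium containing 1% charcoal/dextran-treated serum.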
# [7] = molecular target: Peroxisome proliferator-activated receptor gamma (Homo sapiens) (UniProt P37231); test: qHTS assay for small molecule antagonists of peroxisome proliferator-activated receptor gamma signaling (AID 588537; active = well fitted inhibition curve with a large enough effect in the signal ratio, with a control signal flat, not every such curve was filed as active; the % refers to the signal ratio;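 also: reporter cells co-stimulated with 50 nM rosiglitazone agonist during compound treatment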); settings: HEK293 PPARg-UAS-bla, beta-lactamase ratio, antagonist mode; series mostly up to 76.8 µM
# Summary of the method: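 PPAR-gamma-UAS-bla HEK293 cells (3000/well, 1% charcoal/dextran-stripped FBS) were preincubated 6-6.5 h at 37 C, given titrated compounds, then stimulated with 50 nM rosiglitazone for 16 h. Beta-lactamase activity was read with CCF4 dye; IC50 came from Hill fits.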
# [8] = molecular target: Vitamin D3 receptor (Homo sapiens) (UniProt P11473); test: qHTS assay for small molecule antagonists of vitamin D receptor signaling (AID 588541); settings: HEK293T VDR-UAS-bla, beta-lactamase ratio, antagonist mode; series mostly up to 76.7 µM;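 also: receptor activated by calcitriol during compound treatment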
# Summary of the method: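 VDR-UAS-bla HEK293T cells (2000/well, 2% charcoal-stripped FBS) were treated with titrated compounds plus 1-alpha,25-dihydroxyvitamin D3 (50 nM or 3 nM final) for 16 h at 37 C. CCF4 beta-lactamase fluorescence was read; Hill fits gave IC50.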
# [9] = molecular target: Vitamin D3 receptor (Homo sapiens) (UniProt P11473); test: qHTS assay for small molecule agonists of vitamin D receptor signaling (AID 588543); settings: HEK293T VDR-UAS-bla, beta-lactamase ratio, 16 h; series mostly up to 76.8 µM
# Summary of the method: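 Measured: β-lactamase reporter activity (CCF4, 405 nm excitation, 460/530 nm emission) in HEK293T VDR-UAS-bla cells after 16 h compound exposure at 37 °C. Normalization against 50 nM 1α,25-dihydroxyvitamin D3 and DMSO; Hill-fit EC50.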
# [10] = molecular target: Thyroid hormone receptor beta (Homo sapiens) (UniProt P10828); test: qHTS assay for small molecule agonists of thyroid hormone receptor beta signaling (AID 588545); settings: TR-UAS-bla GripTite HEK 293, beta-lactamase ratio, agonist mode, 18 h, percent of T3 response, DMSO as zero; series mostly up to 76.7 µM
# Summary of the method: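 Efficacy and EC50 values derive from Hill fits of qHTS titration data, normalized to 10 nM T3 and DMSO-only wells. HEK 293 reporter cells were stimulated for 18 hrs at 37 C, with beta-lactamase activity measured by CCF4 fluorescence.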
# [11] = qHTS assay for small molecule antagonists of retinoid X receptor alpha signaling (AID 588546; active = well fitted inhibition curve with a large enough effect in the signal ratio, with a control signal flat, not every such curve was filed as active; the % refers to the signal ratio; also: potency is read from the fitted curve at half-maximal effect;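 as to max response: cells stimulated with 9-cis-retinoic acid as agonist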); settings: HEK293T RXRa-UAS-bla, beta-lactamase ratio, antagonist mode; measured here: W530 green channel, cytotoxicity proxy
# Summary of the method: (§2)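 Beta-lactamase reporter inhibition, read as CCF4 fluorescence ratio (ex 405, em 460/530 nm) after 2 h at RT. HEK293T UAS-bla cells, 2500/well, were stimulated with 9-cis-RA at 500 or 100 nM final alongside test compound for 18 h at 37 C.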
# [12] = molecular target: Retinoic acid receptor RXR-alpha (Homo sapiens) (UniProt P19793); test: as above; settings: HEK293T RXRa-UAS-bla, beta-lactamase ratio, antagonist mode
# Summary of the method: as §2
# [13] = molecular target: Thyroid hormone receptor beta (Homo sapiens) (UniProt P10828); test: qHTS assay for small molecule antagonists of thyroid hormone receptor beta signaling (AID 588547; active = well fitted inhibition curve with a large enough effect in the signal ratio, with a control signal flat, not every such curve was filed as active; the % refers to the signal ratio;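 also: cells stimulated with 0.4 nM T3 agonist during compound exposure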); settings: TR-UAS-bla HEK293, beta-lactamase ratio, antagonist mode, 18 h
# Summary of the method: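 TR-UAS-bla GripTite HEK293 cells in 2% charcoal/dextran FBS medium were preincubated 4 h at 37 C, given compound (0.59 nM to 92 uM) plus 0.4 nM T3 (final) for 18 h, then CCF4 for 2 h at RT; Hill fit gave IC50.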
# [14] = molecular target: Glucocorticoid receptor (Homo sapiens) (UniProt P04150); test: qHTS assay for small molecule antagonists of glucocorticoid receptor signaling (AID 588533; active = well fitted inhibition curve with a large enough effect in the signal ratio, with a control signal flat, not every such curve was filed as active; the % refers to the signal ratio;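 also: cells stimulated with 2 nM dexamethasone as agonist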); settings: HeLa MMTV-bla, GRE beta-lactamase ratio, antagonist mode, 18 h; series mostly up to 76.8 µM
# Summary of the method: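 Antagonist-mode qHTS: compound titrations added to GRE-bla HeLa cells, then dexamethasone 2 nM final; 18 h, 37 C. CCF4 FRET fluorescence normalized to dexamethasone and DMSO; IC50 from Hill fit.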
# [15] = qHTS assay for small molecule agonists of retinoid X receptor alpha signaling (AID 588544); settings: HEK293T RXRa-UAS-bla, beta-lactamase reporter, 18 h; 530 nm emission
# Sequence of Bile acid receptor (Homo sapiens) (Q96RI1 whole entry, looked up): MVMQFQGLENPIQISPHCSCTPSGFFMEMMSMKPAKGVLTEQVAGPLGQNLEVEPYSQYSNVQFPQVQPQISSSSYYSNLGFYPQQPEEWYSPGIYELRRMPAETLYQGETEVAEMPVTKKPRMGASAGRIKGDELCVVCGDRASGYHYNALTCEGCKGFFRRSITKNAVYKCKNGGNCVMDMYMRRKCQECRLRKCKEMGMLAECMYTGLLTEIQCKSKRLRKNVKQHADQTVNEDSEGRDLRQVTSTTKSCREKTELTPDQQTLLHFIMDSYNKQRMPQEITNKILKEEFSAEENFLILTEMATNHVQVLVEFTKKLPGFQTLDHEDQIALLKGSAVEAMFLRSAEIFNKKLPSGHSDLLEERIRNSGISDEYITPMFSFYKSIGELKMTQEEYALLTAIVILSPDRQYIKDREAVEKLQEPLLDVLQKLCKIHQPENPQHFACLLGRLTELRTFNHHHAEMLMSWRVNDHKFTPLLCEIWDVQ
# Sequence of Thyroid hormone receptor beta (Homo sapiens) (P10828 whole entry, looked up): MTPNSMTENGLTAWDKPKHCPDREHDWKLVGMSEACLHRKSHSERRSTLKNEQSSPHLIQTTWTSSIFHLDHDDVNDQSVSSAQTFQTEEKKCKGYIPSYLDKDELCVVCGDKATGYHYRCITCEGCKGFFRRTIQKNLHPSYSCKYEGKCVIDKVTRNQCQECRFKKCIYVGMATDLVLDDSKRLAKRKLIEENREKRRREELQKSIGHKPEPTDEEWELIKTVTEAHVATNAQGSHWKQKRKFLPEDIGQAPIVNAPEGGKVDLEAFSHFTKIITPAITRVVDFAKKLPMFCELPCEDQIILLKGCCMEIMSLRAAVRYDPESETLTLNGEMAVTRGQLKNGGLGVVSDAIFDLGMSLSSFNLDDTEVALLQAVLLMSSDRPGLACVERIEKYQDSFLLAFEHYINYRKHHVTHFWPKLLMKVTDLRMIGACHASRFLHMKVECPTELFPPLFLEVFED
# Sequence of Peroxisome proliferator-activated receptor delta (Homo sapiens) (Q03181 whole entry, looked up): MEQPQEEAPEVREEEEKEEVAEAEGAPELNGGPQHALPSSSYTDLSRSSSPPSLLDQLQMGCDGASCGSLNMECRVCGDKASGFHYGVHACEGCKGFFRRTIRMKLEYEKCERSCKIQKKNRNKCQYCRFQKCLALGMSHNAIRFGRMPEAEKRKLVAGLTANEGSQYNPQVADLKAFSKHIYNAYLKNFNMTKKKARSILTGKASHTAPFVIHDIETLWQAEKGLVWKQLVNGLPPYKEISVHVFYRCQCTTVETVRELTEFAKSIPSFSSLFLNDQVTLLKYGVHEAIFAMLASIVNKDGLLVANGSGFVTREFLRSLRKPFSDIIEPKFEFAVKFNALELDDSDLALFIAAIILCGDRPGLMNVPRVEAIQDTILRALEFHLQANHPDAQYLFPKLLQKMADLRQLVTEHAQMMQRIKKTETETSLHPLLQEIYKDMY
# Sequence of Vitamin D3 receptor (Homo sapiens) (P11473 whole entry, looked up): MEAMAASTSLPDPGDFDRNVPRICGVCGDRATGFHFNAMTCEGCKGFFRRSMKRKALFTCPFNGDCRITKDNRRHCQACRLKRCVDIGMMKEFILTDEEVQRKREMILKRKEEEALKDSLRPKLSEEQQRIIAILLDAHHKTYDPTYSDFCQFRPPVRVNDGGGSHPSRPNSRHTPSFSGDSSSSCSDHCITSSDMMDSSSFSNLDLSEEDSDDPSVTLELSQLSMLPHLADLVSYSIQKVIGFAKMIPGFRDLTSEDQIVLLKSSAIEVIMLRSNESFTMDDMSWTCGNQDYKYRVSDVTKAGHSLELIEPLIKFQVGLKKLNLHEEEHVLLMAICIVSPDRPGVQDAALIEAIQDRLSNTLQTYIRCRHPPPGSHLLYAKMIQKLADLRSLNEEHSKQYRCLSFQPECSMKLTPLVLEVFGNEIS
# Sequence of Peroxisome proliferator-activated receptor gamma (Homo sapiens) (P37231 whole entry, looked up): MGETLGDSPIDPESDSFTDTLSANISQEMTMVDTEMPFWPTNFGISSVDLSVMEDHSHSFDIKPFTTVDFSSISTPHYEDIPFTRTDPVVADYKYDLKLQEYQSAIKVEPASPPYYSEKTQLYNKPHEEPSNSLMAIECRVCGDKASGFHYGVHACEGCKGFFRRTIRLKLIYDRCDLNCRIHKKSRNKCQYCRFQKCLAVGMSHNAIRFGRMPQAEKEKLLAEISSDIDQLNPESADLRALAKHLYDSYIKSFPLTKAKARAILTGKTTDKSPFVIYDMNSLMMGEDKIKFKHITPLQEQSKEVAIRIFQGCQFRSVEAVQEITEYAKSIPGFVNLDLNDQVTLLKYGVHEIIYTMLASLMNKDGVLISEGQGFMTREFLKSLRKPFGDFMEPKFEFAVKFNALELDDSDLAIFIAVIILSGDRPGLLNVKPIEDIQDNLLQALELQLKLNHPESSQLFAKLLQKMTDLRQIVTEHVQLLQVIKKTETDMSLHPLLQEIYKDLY
# Sequence of Glucocorticoid receptor (Homo sapiens) (P04150 whole entry, looked up): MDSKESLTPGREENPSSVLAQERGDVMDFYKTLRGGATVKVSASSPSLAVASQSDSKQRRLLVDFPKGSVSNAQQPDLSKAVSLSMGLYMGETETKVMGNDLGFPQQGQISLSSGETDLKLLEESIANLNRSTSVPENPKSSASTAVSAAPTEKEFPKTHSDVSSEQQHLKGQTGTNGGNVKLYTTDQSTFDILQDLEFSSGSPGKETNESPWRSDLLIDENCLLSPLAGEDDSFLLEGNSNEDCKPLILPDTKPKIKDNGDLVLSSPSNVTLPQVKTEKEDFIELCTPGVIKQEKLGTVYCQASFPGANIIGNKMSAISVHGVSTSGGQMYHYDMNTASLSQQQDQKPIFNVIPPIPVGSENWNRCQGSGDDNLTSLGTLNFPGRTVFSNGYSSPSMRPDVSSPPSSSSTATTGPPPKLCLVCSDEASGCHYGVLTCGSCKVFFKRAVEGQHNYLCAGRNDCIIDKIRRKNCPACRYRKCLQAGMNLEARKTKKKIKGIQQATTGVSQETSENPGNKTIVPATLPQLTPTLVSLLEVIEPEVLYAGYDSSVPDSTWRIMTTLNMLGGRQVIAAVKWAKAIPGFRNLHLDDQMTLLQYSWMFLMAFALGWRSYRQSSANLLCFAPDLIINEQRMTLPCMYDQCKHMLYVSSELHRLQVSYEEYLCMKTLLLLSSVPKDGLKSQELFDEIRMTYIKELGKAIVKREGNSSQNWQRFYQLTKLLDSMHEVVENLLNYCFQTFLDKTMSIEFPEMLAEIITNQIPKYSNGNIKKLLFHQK
# Sequence of Retinoic acid receptor RXR-alpha (Homo sapiens) (P19793 whole entry, looked up): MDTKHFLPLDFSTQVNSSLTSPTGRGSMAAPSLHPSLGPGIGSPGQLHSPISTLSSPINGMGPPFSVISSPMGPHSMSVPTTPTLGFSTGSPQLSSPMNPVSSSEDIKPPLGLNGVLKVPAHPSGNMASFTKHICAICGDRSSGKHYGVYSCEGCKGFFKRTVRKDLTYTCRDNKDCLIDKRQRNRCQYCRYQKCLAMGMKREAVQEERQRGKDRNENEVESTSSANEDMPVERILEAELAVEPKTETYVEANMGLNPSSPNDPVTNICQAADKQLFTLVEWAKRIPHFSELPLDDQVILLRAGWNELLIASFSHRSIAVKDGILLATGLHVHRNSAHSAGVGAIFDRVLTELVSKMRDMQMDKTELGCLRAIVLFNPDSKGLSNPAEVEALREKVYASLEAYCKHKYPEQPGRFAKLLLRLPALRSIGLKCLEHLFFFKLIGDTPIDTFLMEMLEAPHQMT
structure (smiles),measurement,setting,value
CCCCOCCOCCOCc1cc2c(cc1CCC)OCO2,activation,[1],1.08% (inactive) and -5.21% (inactive)
same,outcome,[2],inactive
COc1cc(Cc2cnc(N)nc2N)cc(OC)c1OC,outcome,[2],inactive
C[C@@H]1C[C@H]2[C@@H]3CCC4=CC(=O)C=C[C@]4(C)[C@@]3(F)[C@@H](O)C[C@]2(C)[C@@]1(O)C(=O)CO,outcome,[2],inactive
Cc1cn([C@H]2C[C@H](N=[N+]=[N-])[C@@H](CO)O2)c(=O)[nH]c1=O,activation,[1],-3.84% (inactive)
same,outcome,[2],inactive
CC(=O)N[C@@H](CS)C(=O)O,outcome,[2],inactive
Cc1ncc([N+](=O)[O-])n1CCO,outcome,[2],inactive
CN(C)/N=N/c1nc[nH]c1C(N)=O,activation,[1],-3.3% (inactive)
same,outcome,[2],inactive
CC1=C(/C=C/C(C)=C/C=C/C(C)=C/C(=O)Nc2ccc(O)cc2)C(C)(C)CCC1,activation,[1],-5.41% (inactive)
same,outcome,[2],inactive
C[C@](N)(Cc1ccc(O)c(O)c1)C(=O)O,outcome,[2],inactive
Oc1cc(Cl)ccc1Oc1ccc(Cl)cc1Cl,activation,[3],-14.4% (inactive)
same,outcome,[2],inactive
same,max response,[4],38.5%
same,outcome,[5],inactive
same,outcome,[6],inactive
same,Potency,[7],inactive
same,outcome,[8],inactive
same,outcome,[9],inactive
same,outcome,[10],inactive
same,max response,[11],-6.33%
same,Potency,[12],44.7 µM (active)
Nc1ccc(O)c(C(=O)O)c1,activation,[1],-5.01% (inactive) and -0.178% (inactive)
same,outcome,[2],inactive
CC(C)NCC(O)c1ccc(O)c(O)c1 (centres undefined),outcome,[2],inactive
O=C1CCC(N2C(=O)c3ccccc3C2=O)C(=O)N1 (centres undefined),outcome,[2],inactive
Oc1cccc2cccnc12,activation,[1],-3.45% (inactive) and -4.35% (inactive)
same,outcome,[2],inactive
same,max response,[4],-10.4% and -24.8%
same,outcome,[5],inactive
same,outcome,[6],inactive
same,Potency,[7],inactive
same,outcome,[8],inactive
same,outcome,[9],inactive
same,outcome,[10],inactive
same,max response,[11],12%
same,max response,[12],-19.8% (inactive)
same,activity change % (negative = inhibition),[13],-18.8% (inactive) and -22.1% (inactive)
Nc1ncn([C@@H]2O[C@H](CO)[C@@H](O)[C@H]2O)c(=O)n1,outcome,[2],inactive
O=NN(CCCl)C(=O)NCCCl,outcome,[2],inactive
NC[C@H](O)c1ccc(O)c(O)c1,outcome,[2],inactive
CS(=O)(=O)OCCCCOS(C)(=O)=O,outcome,[2],inactive
CCCc1cc(=O)[nH]c(=S)[nH]1,outcome,[2],inactive
COc1cccc2c1C(=O)c1c(O)c3c(c(O)c1C2=O)C[C@@](O)(C(=O)CO)C[C@@H]3O[C@H]1C[C@H](N)[C@H](O)[C@H](C)O1,outcome,[2],inactive
O=c1[nH]cnc2c1ncn2[C@H]1CC[C@@H](CO)O1,outcome,[2],inactive
Nc1cc(-c2ccncc2)c[nH]c1=O,outcome,[2],inactive
OC(Cn1cncn1)(Cn1cncn1)c1ccc(F)cc1F,outcome,[2],inactive
CCN(CC)C(=S)SSC(=S)N(CC)CC,outcome,[2],inactive
OCCOCCN1CCN(C(c2ccccc2)c2ccc(Cl)cc2)CC1 (centres undefined),outcome,[2],inactive
Clc1ccc(C(c2ccccc2Cl)C(Cl)Cl)cc1 (centres undefined),activation,[1],3.36% (inactive)
same,outcome,[2],inactive
CCOP(=S)(OCC)Oc1cc(C)nc(C(C)C)n1,activation,[3],-2.71% (inactive)
same,Potency,[14],inactive
same,outcome,[2],inactive
same,max response,[4],-10.2% and 44.9%
same,outcome,[5],inactive
same,outcome,[6],inactive
same,Potency,[7],inactive
same,max response,[15],-5.09% and -15.6%
same,outcome,[10],inactive
same,max response,[11],-12.3% and -5.87%
same,max response,[12],-2.21% (inactive) and -10% (inactive)
same,activity change % (negative = inhibition),[13],-8.33% (inactive) and 8.71% (inactive)
N=C(N)c1ccc(OCCCCCOc2ccc(C(=N)N)cc2)cc1,outcome,[2],inactive
CC(COc1ccccc1)N(CCCl)Cc1ccccc1 (centres undefined),activation,[3],-12.9% (inactive)
same,outcome,[2],inactive
NS(=O)(=O)c1cc2c(cc1Cl)NC=NS2(=O)=O,outcome,[2],inactive
CN(C)CCCN1c2ccccc2Sc2ccc(Cl)cc21,outcome,[2],inactive
O=C1NC(=O)C(c2ccccc2)(c2ccccc2)N1,outcome,[2],inactive
Cc1ccc(S(=O)(=O)NC(=O)NN2CCCCCC2)cc1,outcome,[2],inactive
NC(=O)N/N=C/c1ccc([N+](=O)[O-])o1,outcome,[2],inactive
CC[C@H](C)C(=O)O[C@H]1C[C@@H](C)C=C2C=C[C@H](C)[C@H](CC[C@@H]3C[C@@H](O)CC(=O)O3)[C@H]21,activation,[1],-3.65% (inactive)
same,outcome,[2],inactive
Cc1ccccc1C(OCCN(C)C)c1ccccc1 (centres undefined),activation,[1],-1.23% (inactive)
same,outcome,[2],inactive
Cn1cnc([N+](=O)[O-])c1Sc1ncnc2nc[nH]c12,outcome,[2],inactive
CCCNC(=O)NS(=O)(=O)c1ccc(Cl)cc1,outcome,[2],inactive
